# Pf Dd2 inh: blocks in vitro growth of P. falciparum Dd2. P. falciparum Dd2 growth, SYBR Green, 72 h. Potency, µM (doses to about 28.9 µM), usual class: inhibitors. actives 4.3% (n = 120,000); active = well fitted inhibition curve with a large enough effect; also: nearly all actives have a fitted effect of over 65% in size
#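 Readout: SYBR Green fluorescence, 485 nm excitation, 535 nm emission, after ~16 h lysis at 37C. Before that, Dd2-infected red cells (2.5% hematocrit) grew 72 h with compound, 29 uM top final concentration.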
# Numbers stand for hits; . = inactive; [ ] = another dose, or the depositor's remark. This is one part of a sample in which hits are shown more often than they occur.
SMILES,Pf Dd2 inh
COC1CCC12CCN(Cc1ccc(C)o1)CC2 (centres undefined),.
COc1ccc(-c2cc(N3CCCN(C(=O)c4cnccn4)CC3)n[nH]2)cc1,.
Cc1ncsc1CN1CCCCCCNC(=O)CC1c1ccccc1 (centres undefined),.
O=C1[C@H]2CN(Cc3ccccc3F)C[C@H]2C(=O)N1Cc1ccc2c(c1)OCO2,.
COc1ccc(-c2cn(C)c(=O)n3cc(COc4ccccc4)nc23)cn1,.
CCOc1ccccc1-c1nc(-c2nnn3c2COC(c2ccccc2Cl)C3)no1 (centres undefined),.
CNC(=O)N1CCC(C2CCN(C(=O)NCc3ccc(F)cc3)C2)CC1 (centres undefined),.
O=C(NCc1ccccc1)N1CC[C@H](c2nc3ccc(F)cc3[nH]2)C1,.
CCS(=O)(=O)N1CCC(Cc2ncc(C)n2Cc2ccccc2)C1 (centres undefined),11µM
Cc1nc2c(c(-c3ccc(Cl)cc3)n1)CCN(C(=O)c1ccccc1)CC2,.
COc1ccc2c(c1)-c1nc(NC(=O)c3cccc(Br)c3)sc1CC2,10µM
CCN1CCN(C(=O)Cn2c(-c3cccs3)cc3ccccc32)CC1,.
Cn1nc(C(=O)N2CCCN(c3cc(-c4ccccc4)[nH]n3)CC2)c2ccccc21,.
CCOC(=O)c1[nH]c2c(c1Cc1ccccc1OC)C(=O)CC(c1ccccc1)C2 (centres undefined),11µM
COc1ccccc1CN1C(=O)COC[C@@H]1[C@H](O)c1ccc(NC(=O)c2cccnc2)cc1,.
CCC1CCCCN1C(=O)CSc1nc(-c2ccc(OC)c(OC)c2)cc(C(F)(F)F)n1 (centres undefined),.
CN(C)C(=O)C1CN(C(=O)c2ccc(Br)cc2)CC12CCOCC2 (centres undefined),.
CCOc1ccc2c(c1)c(=O)c(S(=O)(=O)c1ccc(CC)cc1)cn2CC,.
CC1=C[C@@H](CN2CCC(C(N)=O)CC2)[C@H](C(C)C)C[C@H]1Cc1nnc(C(C)(C)C)o1,.
CCNc1ncnc2sc3c(c12)CCN(C(=O)CCOC)C3,.
CCc1cccc(C)c1NC(=O)Nc1csc2c1CCCC2,.[5.79 µM]
Cc1c(Cl)cc(C(=O)N(C)CCC2CCOCC2)cc1Cl,.
Cc1cc(C)cc(Nc2nc3c(S(=O)(=O)c4cccc(Cl)c4)nnn3c3ccsc23)c1,.
CS(=O)(=O)N1CCC(C2CCN(Cc3ccncc3)C2)CC1 (centres undefined),.
O=C(c1ccccc1)N1CCC2(CNc3ccccc3[S+](=O)([O-])N2)C1 (centres undefined),.
SMILES,Pf Dd2 inh
Cc1cn2nc(C(=O)NCc3ccc(Cl)cc3)cc2c(=O)[nH]1,.
CC(C)NC(=O)N1Cc2ccccc2OC2(CCN(C(=O)c3cccc4[nH]ccc34)CC2)C1,11µM
COc1ccc2nc([C@H]3CCN(Cc4ccc(C(=O)O)cc4)C3)[nH]c2c1,.
CC(=O)NC[C@H]1O[C@@H](Cc2nc(-c3ccc(OC(F)(F)F)cc3)no2)[C@H](O)[C@@H]1O,.
CCN1CCc2[nH]cnc2C12CCN(C(=O)c1cccc3nccnc13)CC2,.
O=C(N[C@@H]1CNCCC[C@H]1O)c1ccc(OCCN2CCOCC2)cc1,.
CCOc1ccccc1CNC(=O)C1CCN(c2nnc(C)c3c(C)n(-c4ccc(C)cc4)nc23)CC1,7.1µM
O=C(Cc1ccccc1)Nc1sc2c(c1C(=O)Nc1ccccc1Cl)CCCC2,.
CN1c2cc(C(=O)Nc3ccc(Cl)c(C(F)(F)F)c3)ccc2C(=O)N2CCCC21 (centres undefined),.
CC1=C[C@@H](CNC(=O)c2cccnc2)[C@H](C(C)C)C[C@H]1CC(=O)NC1CCCC1,.
Cc1cccc(C(=O)N2CCCC(c3noc(-c4cc5c(=O)[nH]c(C)cn5n4)n3)C2)c1 (centres undefined),5.6µM
CN(C)c1cccc(C(=O)NC2CCCN(c3cc(-c4ccccc4)[nH]n3)C2)c1 (centres undefined),.
O=C(Cn1c(-c2cccs2)cc2cc(F)ccc21)NCCCN1CCN(c2ccccc2F)CC1,8.91µM
COc1ccc(-c2ccccc2)cc1N1C(=O)[C@@H]2C[C@H]1CN2C(=O)[C@@H]1CCCO1,.
O=C(O)c1ccc(CN2C[C@@H]3OCC(=O)N(Cc4cccnc4)[C@@H]3C2)cc1,.
CCS(=O)(=O)c1ncc(N(Cc2ccccc2)Cc2ccco2)c(C(=O)Nc2ccccc2C)n1,.
COC(=O)[C@@H]1Cc2ncn(Cc3ccc(Cl)cc3)c2CN1Cc1cccc(C#N)c1,11.2µM
COc1cccc(CN2CCCC(Cc3ncc(C)n3Cc3ccccc3)C2)c1 (centres undefined),.
CN(CC1CCOC1)S(=O)(=O)c1ccc2c(c1)CCCC2 (centres undefined),.
CCN1c2cc(C(=O)Nc3ccc(C(C)C)cc3)ccc2C(=O)N2CCCCC21 (centres undefined),.
CCOCCn1c(=O)n(Cc2ncccn2)c2cc(C(=O)O)cnc21,.
O=C(NCCc1ccncc1)C1CN(C(=O)c2ccsc2)CC12CCOCC2 (centres undefined),.
CC(C)=CCn1c(-c2cc(C)oc2C)cn2cc(C(=O)N[C@@H](C)C(N)=O)nc2c1=O,.
